The target of the assay is T1, CRBN, Q96SW2.
T1 chain: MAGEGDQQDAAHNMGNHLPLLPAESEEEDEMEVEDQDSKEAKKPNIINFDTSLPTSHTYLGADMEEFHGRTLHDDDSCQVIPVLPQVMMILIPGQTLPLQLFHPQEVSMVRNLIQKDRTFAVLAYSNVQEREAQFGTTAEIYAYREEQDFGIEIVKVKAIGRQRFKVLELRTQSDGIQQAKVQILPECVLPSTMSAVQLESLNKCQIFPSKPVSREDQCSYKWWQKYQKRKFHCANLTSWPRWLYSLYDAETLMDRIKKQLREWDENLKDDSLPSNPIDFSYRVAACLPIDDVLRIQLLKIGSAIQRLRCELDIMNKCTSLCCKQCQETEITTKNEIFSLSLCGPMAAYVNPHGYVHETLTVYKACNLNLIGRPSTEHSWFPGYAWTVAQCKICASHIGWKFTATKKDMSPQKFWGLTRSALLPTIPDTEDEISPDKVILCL
Description: log2 fold change of degron read counts, EGFP-low vs EGFP+ sorted cells (limma voom), compound-induced degradation; higher = more compound-induced degradation of the degron-EGFP fusion; degrons are variants of IKZF1/3 zinc finger 2; compound dose not given here. Particulars: Jurkat, 18 h.

Setting [1] is: compound: compound 19 (5-tert-butyl-thalidomide).
Setting [2] is: compound: compound 22 (5-morpholino-thalidomide).
Where [3] appears, read: compound: compound 33 (diphenyl IMiD analogue).

Over roughly 8,300 sequences, “log2 fold change of degron read counts, EGFP-low vs EGFP+ sorted cells (limma voom), compound-induced degradation” has its median near -1.1; the highest 2% begin near 3.2. The sample as a whole holds a higher share of the highest values than the screen did.
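Also: pooled lentiviral library of zinc finger degron-EGFP fusions in mCherry-positive Jurkat cells, FACS-sorted after compound exposure, with degron abundance counted by next-generation sequencing.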

On to FHCDQCGACFTQKGNLLRHIKL [46F_47H_49D_50Q_52G_53A_54C_55F_67L_, Q9UKT9], for which the “log2 fold change of degron read counts” value was -1.69 under setting [1], -1.96 under setting [2], -2.17 under setting [3] and -2.89 (compound: thalidomide).
Regarding FICPICGAIFTQKGNLLRHIKL [46F_47I_49P_50I_52G_53A_54I_55F_67L_, Q9UKT9], the “log2 fold change of degron read counts” value runs as follows: under setting [1], -1.09; under setting [2], 0.608; under setting [3], 1.82; (compound: thalidomide) 1.64.
The corresponding values for FICPICGRHFTQKGNLLRHIKL [46F_47I_49P_50I_52G_53R_54H_55F_67L_, Q9UKT9] are -1.55, -0.572, -0.548 and 0.569.
The corresponding values for FYCDVCGATFTQKGNLLRHIKL [46F_47Y_49D_50V_52G_53A_54T_55F_67L_, Q9UKT9] are 2.06, 2.82, 0.691 and -1.49.
The corresponding values for FHCEVCGARFTQKGNLLRHIKL [46F_47H_49E_50V_52G_53A_54R_55F_67L_, Q9UKT9] are 2.39, 2.38, 0.473 and 0.568.
As to FTCEVCGARFTQKGNLLRHIKL [46F_47T_49E_50V_52G_53A_54R_55F_67L_, Q9UKT9], the “log2 fold change of degron read counts” value was determined as 1.77 under setting [1], 3.04 under setting [2], 1.75 under setting [3] and 3.26 (compound: thalidomide).
The corresponding values for FSCEVCGARFTQKGNLLRHIKL [46F_47S_49E_50V_52G_53A_54R_55F_67L_, Q9UKT9] are 3.53, 2.6, 0.369 and 2.08.
As for FRCEVCGARFTQKGNLLRHIKL [46F_47R_49E_50V_52G_53A_54R_55F_67L_, Q9UKT9], the “log2 fold change of degron read counts” value was -1.49 under setting [1], -2.37 under setting [2], -0.456 under setting [3] and 0.516 (compound: thalidomide).
The corresponding values for FTCEVCGALFTQKGNLLRHIKL [46F_47T_49E_50V_52G_53A_54L_55F_67L_, Q9UKT9] are -0.893, -0.862, 0.362 and 0.612.
The corresponding values for FTCNICGAGFTQKGNLLRHIKL [46F_47T_49N_50I_52G_53A_54G_55F_67L_, Q9UKT9] are 0.378, 0.88, 1.61 and 1.21.
In the case of FSCEICGAEFTQKGNLLRHIKL [46F_47S_49E_50I_52G_53A_54E_55F_67L_, Q9UKT9], the “log2 fold change of degron read counts” value came to 1.69 under setting [1], 0.708 under setting [2], 0.218 under setting [3] and 0.0707 (compound: thalidomide).
The corresponding values for FQCPICGAAFTQKGNLLRHIKL [46F_47Q_49P_50I_52G_53A_54A_55F_67L_, Q9UKT9] are 2.65, 3.13, 2.56 and 3.53.
The corresponding values for FNCPICGAAFTQKGNLLRHIKL [46F_47N_49P_50I_52G_53A_54A_55F_67L_, Q9UKT9] are 2.96, 1.85, 0.954 and 1.13.
The corresponding values for FFCPICGAAFTQKGNLLRHIKL [46F_47F_49P_50I_52G_53A_54A_55F_67L_, Q9UKT9] are 3.15, 3, 2.18 and 1.33.
In the case of FGCPICGAAFTQKGNLLRHIKL [46F_47G_49P_50I_52G_53A_54A_55F_67L_, Q9UKT9], the “log2 fold change of degron read counts” value is, setting by setting: under setting [1], 3.57; under setting [2], 2.61; under setting [3], 2.88; (compound: thalidomide) 1.63.
On the same counts, the results for FICPICGAAFTQKGNLLRHIKL [46F_47I_49P_50I_52G_53A_54A_55F_67L_, Q9UKT9] are 0.268, 3.15, 2.21 and 2.78.
Consider FHCPICGAAFTQKGNLLRHIKL [46F_47H_49P_50I_52G_53A_54A_55F_67L_, Q9UKT9], for which the “log2 fold change of degron read counts” value reads like this: under setting [1], 3.05; under setting [2], 2.78; under setting [3], 2.28; (compound: thalidomide) 1.19.
FVCPICGAAFTQKGNLLRHIKL [46F_47V_49P_50I_52G_53A_54A_55F_67L_, Q9UKT9]: the “log2 fold change of degron read counts” value reads like this: under setting [1], 1.31; under setting [2], 2.85; under setting [3], 2.04; (compound: thalidomide) 3.03.
As for FRCPICGAAFTQKGNLLRHIKL [46F_47R_49P_50I_52G_53A_54A_55F_67L_, Q9UKT9], the “log2 fold change of degron read counts” value under setting [1] turned out to be 2.26, the “log2 fold change of degron read counts” value under setting [2] was determined as 2.26, the “log2 fold change of degron read counts” value under setting [3] is 2.48 and the “log2 fold change of degron read counts” value (compound: thalidomide) was 2.19.
On to FKCPICGAAFTQKGNLLRHIKL [46F_47K_49P_50I_52G_53A_54A_55F_67L_, Q9UKT9], for which the “log2 fold change of degron read counts” value is 2.04 under setting [1], -0.319 under setting [2], -1.26 under setting [3] and 1.01 (compound: thalidomide).
The corresponding values for FSCPICGAAFTQKGNLLRHIKL [46F_47S_49P_50I_52G_53A_54A_55F_67L_, Q9UKT9] are 3.12, 2.69, 2.7 and 2.11.
The corresponding values for FYCPICGAAFTQKGNLLRHIKL [46F_47Y_49P_50I_52G_53A_54A_55F_67L_, Q9UKT9] are 2.86, 3.24, 2.38 and 0.578.
In the case of FWCPICGAAFTQKGNLLRHIKL [46F_47W_49P_50I_52G_53A_54A_55F_67L_, Q9UKT9], the “log2 fold change of degron read counts” value under setting [1] is 3.12, the “log2 fold change of degron read counts” value under setting [2] turned out to be 3.3, the “log2 fold change of degron read counts” value under setting [3] was 2.33 and the “log2 fold change of degron read counts” value (compound: thalidomide) turned out to be 1.2.
The corresponding values for FFCPICGRAFTQKGNLLRHIKL [46F_47F_49P_50I_52G_53R_54A_55F_67L_, Q9UKT9] are -0.764, -1.23, -0.0789 and -1.31.
In the case of FICPVCGAYFTQKGNLLRHIKL [46F_47I_49P_50V_52G_53A_54Y_55F_67L_, Q9UKT9], the “log2 fold change of degron read counts” value was -0.575 under setting [1], 1.65 under setting [2], 1.98 under setting [3] and 1.66 (compound: thalidomide).
The corresponding values for FHCEVCGAWFTQKGNLLRHIKL [46F_47H_49E_50V_52G_53A_54W_55F_67L_, Q9UKT9] are -1.47, -1.81, -0.825 and -1.89.
The corresponding values for LDCEICGFICTQKGNLLRHIKL [46L_47D_49E_50I_52G_53F_54I_55C_67L_, Q9UKT9] are -0.803, -0.92, -0.72 and -0.457.
Regarding LRCPICGFDCTQKGNLLRHIKL [46L_47R_49P_50I_52G_53F_54D_55C_67L_, Q9UKT9], the “log2 fold change of degron read counts” value is, setting by setting: under setting [1], -1.49; under setting [2], -1.07; under setting [3], 0.189; (compound: thalidomide) 0.67.

The values above are taken from the supplement of paper PMC12645437, “Orthogonal IMiD-Degron Pairs Induce Selective Protein Degradation in Cells” (ACS Chemical Biology, 2025).
